Screening data: PubChem BioAssay, National Center for Advancing Translational Sciences (NCATS)
Only some compounds are listed: those with a hit (about 5.7% of all), similar ones and a draw of the others.
Nrf2 inh = Nrf2 qHTS screen for inhibitors; AID 504444, 2011; A549 ARE-Fluc reporter, luciferase luminescence, 18-24 h; Potency, µM (top dose mostly 46 µM), inactives show at the top dose activity change, negative = inhibition, hits mostly inhibitors; 360,000 tested, 2.1% active; also: potency is read from the fitted curve at half-maximal effect; nearly all actives have a fitted effect of over 60% in size
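Concentration-response testing used A549 ARE_Fluc cells at 5000 cells/well. Following an 18-24 h compound incubation, viability was read by fluorescence (Ex 405/Em 525) and luciferase output by luminescence.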
Giardia kill = Small Molecules that selectively kill Giardia lamblia: qHTS; 340,000 tested, 0.15% active; Giardia lamblia trophozoite viability; activity change, % at 7.66 µM, hits read low; in the data active = activity change below about -80%; inconclusive = between about -30% and that limit;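 also: parasites exposed to compound for two days anaerobically before the ATP read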
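Luminescence from cellular ATP indicates surviving trophozoites (100 cells/well) following 48 hrs anaerobic compound treatment at 37 deg C; signal develops 15-30 min at room temperature.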
A549 viability = Nrf2 qHTS screen for inhibitors: counterscreen for cytotoxicity; A549 ARE-Fluc cells, CellTiter-Fluor viability, 18-24 h; 390,000 tested, 0.16% active; AID 504648, 2011; Potency, µM (highest dose often 46 µM), for inactives: at the highest dose activity change, negative = cytotoxicity, hits mostly inhibitors; also: potency is read from the fitted curve at half-maximal effect
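A549 ARE-Fluc cells in 5% FBS OPTI-MEM, 5000 cells/well, rested 2 h then exposed to compounds in concentration-response for 18-24 h at 37 °C. Viability by CellTiter-Fluor fluorescence (Ex 405/Em 525) after 30 min; luciferase luminescence (BugLite, 15 min, RT) read afterwards.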
PI4K2A block = qHTS for small molecular inhibitors of PI4K2A | 420,000 tested, 0.13% active | AID 1346378, 2018 | activity change, negative = inhibition, % at 76.9 µM | Phosphatidylinositol 4-kinase type 2-alpha (Homo sapiens), Q9BTU6 | purified PI4K2A, ADP-Glo luminescence, 1 h; hits give low values; in the data active = activity change below about -50%; inconclusive = mostly about -30% to -49%;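 also: -100% = wells without enzyme as full effect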
Target sequence (Q9BTU6 whole entry, looked up): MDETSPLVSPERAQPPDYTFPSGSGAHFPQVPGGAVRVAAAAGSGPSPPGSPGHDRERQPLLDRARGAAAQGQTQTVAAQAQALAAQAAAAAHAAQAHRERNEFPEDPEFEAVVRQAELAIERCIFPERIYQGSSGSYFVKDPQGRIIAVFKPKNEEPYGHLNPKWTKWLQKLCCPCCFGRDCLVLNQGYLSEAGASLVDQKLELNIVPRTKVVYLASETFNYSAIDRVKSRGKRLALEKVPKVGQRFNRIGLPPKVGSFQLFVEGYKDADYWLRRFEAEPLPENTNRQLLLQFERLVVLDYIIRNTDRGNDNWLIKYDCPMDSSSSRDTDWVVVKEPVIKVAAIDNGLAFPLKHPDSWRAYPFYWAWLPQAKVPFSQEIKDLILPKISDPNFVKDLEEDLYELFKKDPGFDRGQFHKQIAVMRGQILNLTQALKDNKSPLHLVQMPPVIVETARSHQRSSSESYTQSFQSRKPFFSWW
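ADP-Glo luminescence measured ADP generated by PI4K2A enzyme (4 ug/mL before mixing) with 1.2 mM PI substrate (pre-mix) and 300 microM ATP (pre-mix). Tris pH7.5 buffer with MgCl2, Triton X-100; 1 h reaction at ambient temperature.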
KB-3-1 cytotox = qHTS assay for MDR1-selective chemotherapeutics: Primary screen using the parental adenocarcinoma cell KB-3-1. KB-3-1 viability, CellTiter-Glo ATP luminescence, 72 h. Potency, µM (titrated, usually from 46.1 µM), usual class: cytotoxic. 400,000 tested, 1.4% active; also: potency is read from the fitted curve at half-maximal effect; nearly all actives have a fitted effect of over 60% in size
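Cytotoxicity measured as CellTiter-Glo luminescence after 72 h at 37 C. Compound titrations were pinned onto drug-naive KB-3-1 parental adenocarcinoma cells grown in DMEM with 10% FBS, and normalized data fitted to concentration-response curves.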
KB-V1 MDR tox = qHTS assay for MDR1-selective chemotherapeutics: Primary screen using the drug-selected MDR subline cells KB-V1 | KB-V1 MDR cells viability, CellTiter-Glo, 72 h | Potency, µM (doses to about 46.1 µM), most hits filed as cytotoxic | 400,000 tested, 3.4% active | AID 1347076, 2019; also: potency is read from the fitted curve at half-maximal effect; nearly all actives have a fitted effect of over 60% in size
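Potencies derive from concentration-effect curves fitted to normalized luminescence (CellTiter-Glo) of KB-V1 cells treated for 72 h at 37 degrees C in phenol-red-free DMEM containing 10% FBS.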
Numbers without * were called inactive; i = inactive; ? = inconclusive; . = no result given. Unless noted, calls follow the shape of the dose curve; as a rule, active = well fitted curve in the direction sought with a large enough effect; inconclusive = small, poorly fitted or top-dose-only effect, or another doubt; inactive = no such curve, though single readings can be large; an effect the other way counts as inactive or inconclusive. Unless noted, % is scaled to controls: 0 for no effect and ±100 for the full control effect.

SMILES | Nrf2 inh | Giardia kill | A549 viability | PI4K2A block | KB-3-1 cytotox | KB-V1 MDR tox
CCOc1ccc(S(=O)(=O)c2c(C(=O)c3ccc(C)cc3)cnc3cc4c(cc23)OCCO4)cc1 | -12% | -2 | 12% | -1 | i | i
CCCn1c(SCC(=O)Nc2ccccc2C(=O)OC)nc2c1c(=O)n(C)c(=O)n2C | 5% | 8 | -1% | 0 | i | 5µM*
COc1cc(C(=O)Nc2cccc(OCc3cc(=O)n4c(C)csc4n3)c2)cc(OC)c1OC | -4% | . | 0% | 1 | i | i
Fc1ccc(/C=C/c2nccc3ccccc23)cc1 | . | . | . | . | 18µM* | i
OC(Br)C(O)C(O)N1CCCc2ccccc21 (stereo not drawn) | . | . | . | . | i | i
C#CCNC(=O)C[C@H]1C(=O)N(CCc2ccc(Cl)cc2)C2=CCCC[C@@]21C(=O)OCC | . | . | . | 0 | . | .
COc1ccc(S[C@]2(C(=O)N3CCN(C(C)=O)CC3)CC(=O)N[C@@H]2c2ccc(OC)cc2)cc1 | . | . | . | -5 | . | .
O=C(Cc1cccs1)Nc1c(C(=O)Nc2ccc(F)cc2)oc2ccccc12 | 15% | . | 2% | -2 | i | i
CC(=O)OCCN1c2ccccc2Sc2cnccc21 | . | . | . | -2 | 12µM* | 15µM*
Cc1ccc(-c2cc3nn(-c4ccccc4)c(N)c3c(=O)o2)cc1 | -20% | 10 | -4% | -1 | 21µM* | 16µM*
O=C(c1ccc(NS(=O)(=O)c2ccc(F)cc2)cc1)N1CCN(c2ccccc2O)CC1 | -24% | 2 | 0% | 1 | i | ?
COc1ccc(C2(CNC(=O)c3ccc(OC)c([N+](=O)[O-])c3)CCCCC2)cc1OC | 11% | 17 | 1% | 6 | i | 2.6µM*
CC1(C(=O)Nc2cccc(Br)c2)Cc2ccccc2C(=O)O1 (stereo not drawn) | 2% | . | 0% | -3 | i | ?
COc1ccc(/C=C/c2c([N+](=O)[O-])c(=O)n(C)c(=O)n2C)cc1O | -27% | -6 | -3% | -9 | ? | ?
Cn1cccc1C(=O)N1CCN(S(=O)(=O)c2ccc(C(C)(C)C)cc2)CC1 | . | . | . | -8 | . | .
COc1c(C)c2c(c(O)c1C/C=C(\C)CCC(=O)OCCN1CCOCC1)C(=O)OC2 | . | . | . | -1 | . | .
C#CCN1CC(N(C)CCOC(=O)CC2C=CCC2)CS1(=O)=O (stereo not drawn) | . | . | . | 0 | . | .
NC(=O)c1c(N)[nH]c(C(=O)c2ccccc2)c1-c1ccccc1C(F)(F)F | . | . | . | -2 | . | .
O=C(N/C=N/OCc1ccc(Cl)cc1Cl)NOCc1c(Cl)cccc1Cl | 26µM* | -13 | -19% | 8 | i | ?
Cc1ccc(-n2c(SCC(=O)NN=Cc3ccc(-c4ccccc4)cc3)nnc2-c2ccccc2)cc1 | . | . | . | 2 | . | .
NCC(c1ccccc1)(c1ccccc1)c1ccccc1 | 8% | 6 | 8% | 4 | ? | 21µM*
COc1ccc(OC)c(C2CC(=O)c3c([nH]c(C(=O)OCC4CCCO4)c3C)C2)c1 (stereo not drawn) | ? | -25 | -9% | -5 | 9.2µM* | ?
O=C(CSc1nccn(-c2ccc(Br)cc2)c1=O)NCc1ccccc1 | 3% | 6 | 2% | -2 | i | 13µM*
O=C(NCc1cccnc1)C(=O)NCC(c1ccco1)N1CCN(c2ccc(F)cc2)CC1 (stereo not drawn) | 21µM* | -2 | -5% | 2 | ? | 2.6µM*
CC(=O)N1N=C(c2ccc3ccccc3c2)OC1(C)C | -3% | -12 | 1% | -1 | ? | 18µM*
SMILES | Nrf2 inh | Giardia kill | A549 viability | PI4K2A block | KB-3-1 cytotox | KB-V1 MDR tox
Cc1ccc2nc(SCC(=O)c3ccc4c(c3)OCO4)[nH]c2c1 | 0% | -7 | -5% | -3 | i | i
COc1ccc(N2CCN(CC(=O)N3CCC(C)CC3)CC2)cc1 | 8% | -16 | 5% | 0 | i | 18µM*
CCOc1cc(C(=O)CSc2nnc(CNc3ccc(Cl)cc3)o2)ccc1NC(=O)CC | ? | -7 | -27% | 0 | ? | 21µM*
Cc1ccc(OCC(O)Cn2c(=N)n(Cc3ccccc3)c3ccccc32)cc1 (stereo not drawn) | ? | -22 | 0% | -5 | i | 16µM*
COc1cc(SC)ccc1C(=O)Nc1ccccn1 | ? | ? | -10% | -3 | i | i
CS(=O)(=O)N(CC(=O)Nc1ccccc1)Cc1ccc(Cl)cc1 | . | 13 | 11% | -2 | i | i
O=C(CCn1c(=O)c2cccn2c2ccc(F)cc21)NCCc1ccccc1Cl | -7% | . | 0% | -2 | . | .
Cc1ccc(NC(=S)NNC(=O)c2c(Cl)c(C)nn2C)cc1 | ? | -9 | -9% | 4 | i | 16µM*
CC(C(=O)NCC(=O)Nc1ccc(F)c(F)c1F)N1CCN(Cc2ccc(C#N)cc2)CC1 (stereo not drawn) | 21% | 3 | 0% | -4 | i | 13µM*
Cc1cc(N2CCCCC2)nc2ccc(NC(=O)c3ccc(Br)o3)cc12 | 21µM* | 0 | ? | -4 | ? | ?
Cn1c(=O)c2c(ncn2Cc2ccccc2)n(C)c1=O | -15% | 11 | -3% | 1 | i | ?
O=C(C[N+]12CN3CN(CN(C3)C1)C2)c1ccc(I)cc1 | . | . | . | . | i | i
O=C(Cc1ccc([N+](=O)[O-])cc1)N1CCN(c2ccc([N+](=O)[O-])cc2)CC1 | ? | -28 | -13% | 2 | ? | i
CCOc1ccc(NS(=O)(=O)c2cccc(C(=O)N3CCN(C/C=C/c4ccccc4)CC3)c2)cc1 | ? | 0 | -16% | 4 | 18µM* | 6.5µM*
CCc1ccc(-c2nnn(CCC(=O)OC)n2)cc1 | 3.3µM* | -8 | 1% | 2 | i | i
COc1ccc2ccccc2c1C=NNC(=O)CN1CCN(Cc2ccccc2)CC1 | . | . | . | 1 | . | .
COc1ccc(N2CCCN(CC(=O)Nc3ccccc3C)CC2)cc1 | . | . | . | -3 | . | .
NC(=O)C1CCN(c2nc(-c3ccc4c(c3)OCCCO4)cs2)CC1 | . | . | . | -6 | . | .
c1ccc(N(c2ccccc2)c2nc(N3CCCC3)nc(-n3ccnc3)n2)cc1 | 23µM* | -8 | ? | -1 | i | i
CCN1CCCCC(NC(=O)c2cc(OC)c(OC)c(OC)c2)C1=O (stereo not drawn) | . | . | . | -3 | . | .
N#C/C(=C\c1ccc(F)c(F)c1)C(=O)NC1CCCCC1 | -5% | 15 | 1% | 30 | i | ?
O=C(NC1CCCCN(Cc2cccc(C(F)(F)F)c2)C1=O)c1ccc(-c2ccccc2)cc1 (stereo not drawn) | . | . | . | 1 | . | .
Cc1cc(C)n(-c2ccc(C(=O)Nc3ccc(C)c(S(=O)(=O)N(C)C)c3)cc2)n1 | 18µM* | 8 | ? | 1 | i | ?
